This is one part of a sample in which hits are shown more often than they occur.
nsP2pro primary = CHIKV nsP2 protease inhibition, primary qHTS | Q8JUX6 | FRET peptide cleavage, nsP2pro, fluorescence 1 h | Potency, µM (series often up to 24.9 µM), actives largely listed as inhibitors | 31,000 compounds, 1.1% hits; note: nearly all actives have a fitted effect of over 60% in size
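Enzyme 150 nM, substrate 2.5 uM (both final); Tris-HCl 10 mM pH 8.0 + 0.01% Tween 20; cpd up to 25 uM, 7 pts; 15 min preinc., 1 h RT; fluorescence ex 525/em 598.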
nsP2 cell sec = inhibits CHIKV nsP2 protease in cells | shares compounds with nsP2pro primary | cell-based CHIKV nsP2 protease reporter assay | Potency, µM (highest dose often 51.1 µM), hits mostly inhibitors | 450 compounds, 10% hits; note: nearly all actives have a fitted effect of over 70% in size
NSP2 full ctr = selectivity test for CHIKV nsP2 protease inhibitors: full-length NSP2. shares compounds with nsP2pro primary. Potency, µM (series often up to 50.7 µM), most hits filed as inhibitors. AID 1964101. 410 compounds, 39% hits. Full-length CHIKV NSP2 protease enzymatic counterscreen; note: nearly all actives have a fitted effect of over 65% in size
Furin counterscr = inhibits human furin in a CHIKV nsP2 protease selectivity counterscreen; AID 1964102; 410 compounds, 6% hits; shares compounds with nsP2pro primary; Recombinant human furin enzymatic counterscreen, fluorogenic substrate; Potency, µM (doses to about 50.6 µM), usual class: inhibitors
nsP2 NS23 pep = blocks CHIKV nsP2 protease cleavage of endogenous NS2/3 peptide; shares compounds with nsP2pro primary; Purified CHIKV nsP2 protease, endogenous NS2/3 peptide cleavage; Potency, µM (series often up to 51 µM), hits mostly inhibitors; 410 compounds, 34% hits; note: nearly all actives have a fitted effect of over 55% in size
Papain counter = selectivity counter-screen for CHIKV nsP2 protease inhibitors: papain; 410 compounds, 5% hits; shares compounds with nsP2pro primary; AID 1964104; purified papain protease activity, enzymatic inhibition; Potency, µM (series often up to 51 µM), most hits filed as inhibitors
Target sequence (P00784 whole entry, looked up): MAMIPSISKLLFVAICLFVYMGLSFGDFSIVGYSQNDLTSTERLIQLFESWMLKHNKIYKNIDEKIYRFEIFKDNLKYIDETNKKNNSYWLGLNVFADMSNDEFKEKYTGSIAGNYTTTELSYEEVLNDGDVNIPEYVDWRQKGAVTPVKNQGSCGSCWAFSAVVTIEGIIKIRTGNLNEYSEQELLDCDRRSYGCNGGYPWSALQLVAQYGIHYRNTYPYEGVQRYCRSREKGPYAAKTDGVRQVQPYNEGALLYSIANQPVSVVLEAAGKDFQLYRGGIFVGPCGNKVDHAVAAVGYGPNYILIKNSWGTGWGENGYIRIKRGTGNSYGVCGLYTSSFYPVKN
nsP2pro conf qHTS = confirmation of CHIKV nsP2 protease inhibitors. shares compounds with nsP2pro primary. CHIKV nsP2 protease enzymatic activity, qHTS. Potency, µM (top dose mostly 25.5 µM), hits mostly inhibitors. 410 compounds, 43% hits; note: nearly all actives have a fitted effect of over 75% in size
HCV NS3 4A cs = selectivity counter-screen for CHIKV nsP2 protease inhibitors: HCV NS3/4A. HCV NS3/4A protease biochemical counterscreen. AID 1964106. 410 compounds, 20% hits. Potency, µM (highest dose often 50.9 µM), usual class: inhibitors. shares compounds with nsP2pro primary; note: nearly all actives have a fitted effect of over 55% in size
A number is an active result; i = inactive; ? = inconclusive. Calls come from the whole dose curve.

SMILES	nsP2pro primary	others
O=C(Nc1ccc(S(=O)(=O)Nc2ncccn2)cc1)c1cccc(Cl)c1	i
O=C(/C=C/c1ccc(O)c(O)c1)O[C@@H]1C[C@@](O)(C(=O)O)C[C@@H](O)[C@@H]1O	i
CC(C)(C)OC(=O)N1CCN(c2ccc(NCc3ncc(-c4ccc(C#N)cc4)o3)cc2)CC1	i
CCc1ccc(S(=O)(=O)Nc2cnccc2C(=O)Nc2nc(-c3ccccc3)cs2)cc1	i
NCCC(=O)N1CCC2(CC1)CN(C(=O)c1ccc(Cl)cc1)CCO2	7.9µM	nsP2 cell sec=i;NSP2 full ctr=12µM;Furin counterscr=i;nsP2 NS23 pep=18µM;Papain counter=i;nsP2pro conf qHTS=9µM;HCV NS3 4A cs=2.9µM
CCOc1ccccc1CN1CCC2(CCN(C(=O)c3ccccc3C)CC2)Oc2ccccc21	i
Cc1ccc(-c2cc3n(n2)CCCN(C(=O)CCN2C(=O)NC(C)(C)C2=O)C3)cc1C	i
Cc1cccc(-c2noc(CNC(=O)c3ccco3)n2)c1	i
CC(=O)O[C@@]1(C)C[C@@H](O)[C@]2(O)C=CO[C@@H](O[C@@H]3O[C@H](CO)[C@@H](O)[C@H](O)[C@H]3O)[C@@H]21	i
O=C(CN1CCCC1)N[C@H]1CC[C@H](Nc2nccc(-c3cccnc3)n2)C1	i
COC(=O)C1CCc2sc(NC(=O)Cc3ccccc3)c(C(=O)Nc3ccc(Cl)cc3)c21 (stereo not drawn)	i
COc1ccc(CCC(=O)N2CCC(Cc3nc(-c4ccc(OC)cc4)no3)CC2)cc1	i
N#Cc1ccc(-c2ccc(C3Nc4ccccc4C(=O)N3O)o2)cc1 (stereo not drawn)	10µM	nsP2 cell sec=23.1µM;NSP2 full ctr=i;Furin counterscr=i;nsP2 NS23 pep=i;Papain counter=i;nsP2pro conf qHTS=?;HCV NS3 4A cs=i
CN(C)c1ccc(C(=O)N[C@H]2CO[C@H]3[C@@H]2OC[C@@H]3Nc2nccc(-c3cccs3)n2)cc1	i
CC(C)=CCC[C@](C)(O[C@@H]1O[C@H](CO[C@@H]2OC[C@@H](O)[C@H](O)[C@H]2O)[C@@H](O)[C@H](O)[C@H]1O)[C@H]1CC[C@]2(C)[C@@H]1[C@H](O)C[C@@H]1[C@@]3(C)CC[C@H](O[C@@H]4O[C@H](CO)[C@@H](O)[C@H](O)[C@H]4O[C@@H]4O[C@H](CO)[C@@H](O)[C@H](O)[C@H]4O)C(C)(C)[C@@H]3CC[C@]12C	i
CCCCCCCCC(=O)N[C@H](CN1CCCC1)[C@H](O)c1ccc2c(c1)OCCO2	i
C[N+]1(CC2CC2)CC[C@]23c4c5ccc(O)c4O[C@H]2C(=O)CC[C@@]3(O)[C@H]1C5 (stereo partly drawn)	i
CC1CCc2c(cc(Br)c(F)c2Br)N1C=O (stereo not drawn)	?	nsP2 cell sec=i;NSP2 full ctr=?;Furin counterscr=i;nsP2 NS23 pep=?;Papain counter=i;nsP2pro conf qHTS=?;HCV NS3 4A cs=?
O=C(Nc1ccc(OC(F)(F)F)cc1)c1nc2ccccc2nc1N1CCCCC1	?	nsP2 cell sec=i
O=[S+]([O-])(Nc1nccs1)c1ccc(NCc2cccc(Cl)c2)cc1	i
O=C(NCc1ccc(F)cc1)[C@H]1CN2CCC1C[C@@H]2Cn1cc(CSc2ccccc2)nn1 (stereo partly drawn)	i
CCOc1ccc(/C=C(\C#N)C(=O)Nc2sc3c(c2C(=O)OC)C(C(=O)OC)CC3)cc1OC (stereo not drawn)	0.85µM	nsP2 cell sec=i;NSP2 full ctr=?;Furin counterscr=i;nsP2 NS23 pep=5.8µM;Papain counter=i;nsP2pro conf qHTS=4µM;HCV NS3 4A cs=i
NCCCC(=O)N1CCC2(CC1)CN(C(=O)c1ccc(Cl)cc1)CCO2	i
c1cc2c(cc1CNc1ccc(N3CCCCC3)cc1)OCO2	i
O=c1c2ccccc2[se]n1-c1ccccc1	4.4µM	nsP2 cell sec=?;NSP2 full ctr=?;Furin counterscr=2.1µM;nsP2 NS23 pep=9.2µM;Papain counter=i;nsP2pro conf qHTS=2.2µM;HCV NS3 4A cs=3.7µM
SMILES	nsP2pro primary	others
COc1cc(F)c(CN2CCC3(CCCNC3)C2)c(F)c1 (stereo not drawn)	i
COc1ccc(NS(=O)(=O)c2ccc(N)cc2)nn1	i
Cc1ccc(C)c(N2CCN(C(c3ccc(F)cc3)c3nnc(-c4ccccc4)o3)CC2)c1 (stereo not drawn)	?	nsP2 cell sec=i;NSP2 full ctr=21µM;Furin counterscr=i;nsP2 NS23 pep=?;Papain counter=i;nsP2pro conf qHTS=?;HCV NS3 4A cs=12µM
O=C(O)c1cc(-c2c(-c3ccccc3)nn3ccccc23)n[nH]c1=O	i
COc1ccccc1CC(=O)Nc1cccn2nc(C(C)C)nc12	i
Oc1ccc(NCCN2CCCC2)cc1	i
Cc1[nH]cnc1CN1CCc2c(c3ccccc3n2C)C1=O	i
N[C@@H](CO)C(=O)Nc1ccc(Cl)cc1C(=O)c1ccc[nH]1	i
C=C1C(=O)OC2/C=C(\COO)CC/C=C(\COC(C)=O)CC(OC(=O)C(C)CC)C12 (stereo not drawn)	i
c1ccc2c(Nc3ccn[nH]3)nc(-c3ccncc3)nc2c1	i
CCCCCCCCCCCCCCCC(=O)O	i
C=CCCCCCCCCC(=O)O	4.3µM	nsP2 cell sec=i;NSP2 full ctr=1.4µM;Furin counterscr=?;nsP2 NS23 pep=?;Papain counter=?;nsP2pro conf qHTS=2.2µM;HCV NS3 4A cs=i
COC(=O)c1cc(CN2CCN(C(=N)N)CC2)cc(C(=O)N2CCN(C(=O)c3ccc(C(=N)N)cc3)CC2)c1	?	nsP2 cell sec=i;NSP2 full ctr=15µM;Furin counterscr=9.2µM;nsP2 NS23 pep=?;Papain counter=?;nsP2pro conf qHTS=?;HCV NS3 4A cs=i
COC(=O)C[C@H]1C(C)(C)[C@H](OC(=O)c2ccccc2)C2CC3=C4CC(=O)O[C@@H](c5ccoc5)[C@]4(C)CCC3[C@@]1(C)C2=O (stereo partly drawn)	i
Cc1ccc2nc3sc(C(=O)N4CCCCC4)cc3cc2c1	i
CCN1C[C@@]2(COC)C3[C@@H](OC)C4[C@@H]1[C@@]3(C1C[C@]3(O)[C@H](OC(=O)c5ccccc5)C1[C@]4(OC(C)=O)[C@@H](O)[C@@H]3OC)[C@@H](OC)C[C@H]2O (stereo partly drawn)	i
CN(C)c1ccc2nc(NC(=S)N3CCN(c4cccc(C(F)(F)F)c4)CC3)sc2c1	i
Cc1ccc(OCCn2c(CCNC(=O)CCN3CCCCC3)nc3ccccc32)cc1	i
CN(Cc1ccccc1)C(=O)[C@H]1C[C@@H](O)[C@H](O)[C@@H]2N=C(Nc3ccc(-n4cccn4)cc3)S[C@@H]21	i
COc1cccc(CNc2ccc(S(=O)(=O)Nc3cnc4ccccc4c3)cc2)c1O	i
OC[C@H]1O[C@@H](OCCc2ccc(O)cc2)[C@H](O)[C@@H](O)[C@@H]1O	i
CC[C@H](C)C1NC(=O)[C@H](Cc2ccc(O)cc2)NC(=O)[C@@H](N)CSSC[C@@H](C(=O)N2CCC[C@H]2C(=O)N[C@@H](CC(C)C)C(=O)NCC(N)=O)NC(=O)[C@H](CC(N)=O)NC(=O)[C@H](CCC(N)=O)NC1=O (stereo partly drawn)	i
CC(=O)Nc1sc2c(c1-c1ccc3[nH]ccc3c1)CCNC2	i
CC(=O)OC[C@@]12C(=O)C[C@@H](C)[C@]3(C[C@@H](c4ccoc4)OC3=O)[C@H]1CC[C@H](OC(C)=O)[C@]21CO1	i
O=C1c2ccccc2C(=O)c2oc(-c3cccnc3)nc21	3.1µM	nsP2 cell sec=?;NSP2 full ctr=i;Furin counterscr=i;nsP2 NS23 pep=?;Papain counter=i;nsP2pro conf qHTS=?;HCV NS3 4A cs=i
C[C@]12C[C@@H]3S[C@H]3C[C@@H]1CC[C@H]1[C@H]3CC[C@@H](O)[C@@]3(C)CC[C@@H]12	i
Cc1cnc(-c2ccccc2C(C)C)nc1NCc1ccc(C(N)=O)cc1	i
